Experimental findings from the supplement of paper PMC6555819 are described below.

In the test the test system is RARb homodimer (NR concentration 270 nM). The test can be described thus: PBM binding z-score (relative to random genomic background probes); higher = stronger binding; sequences stand for … in GC…GCGATTGACAGCGTAGAATGAAGG
In outline:
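Scanned fluorescence from custom Agilent 4×180K protein-binding microarrays was regression-normalized. Binding z-scores use random background probes as reference. Ligand-free nuclear receptor dimers were incubated on the arrays for 1 h and detected with antibodies against each partner (one per run).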
Sequence ATCGAAAGGTCGACGAGGAGAGTATACACCGTTT came in with a PBM binding z-score of 2.37.
With CCTACTGGGCCAAAAAGGTAATTGATGCCGATAA the figure was -0.363.
CGAACTAGGTCATCGAGGACAGTGAATACATTGA had a PBM binding z-score of 3.3.
With TCTAGTTGGTCGCGGAGGTCACACACGACGGGTA the figure was 3.92; with CGAACTAAGTCATCCAGGACAGTGAATACATTGA, 0.33.
The sequence TCTGCTAGGTCAGGTGGTCAGCTAACGAGCTGCC came in with a PBM binding z-score of 2.83.
In turn, CGAACTAGGTCAACGACAGTGAATCTCCGCACGC displayed a PBM binding z-score of 2.87.
For AGTAGCAGGCCAAGGGTCACTCAAGATTAGTCCG, the PBM binding z-score is 3.98.
In turn, CCTCGGAGGACAACCGGAGGTCAGAGCTGCCAGA had a PBM binding z-score of 3.53.
With TAGCCTAGGTCATTCAGGGGTCAGTATAGAAAGC the figure was 5.2; with CGTCCAAGGTCACCAGGTCAGTGAAAGCGACGTG, 5.13.
TATCCTAGGTCAGATCGGGCCAGTATACGCTATA showed a PBM binding z-score of 2.53.
With CGAACTAAGTCACCAGGACAGTGAAGAGGTTGGA the figure was 0.502; with CCTACTGGGCCAAGGTCATTGAGCAGTCAAAGCA, 3.03; with CCTACTGGGCCAATAAGGTCATTGATGCCGATAA, 3.48.
TCTGCTGGGTCAACGATGGTCAGCTAATCTGCTA returned a PBM binding z-score of 2.96.
As for GCTAGTAGGTCAGTAAAAGGTCACACACCGGTCG, the PBM binding z-score turned out to be 6.06.
Turning to TGTCAAAGCTCAAAGGTAACGTAAGTATCCACAC, the PBM binding z-score was 0.284.
GCTCGGAGGACAAGGTCACAGCTTTGTCCGTAGA gave a PBM binding z-score of 3.72.
On to CGAACTAGGTGATTGACAGGACAGTGAATAGTAA, for which the PBM binding z-score was determined as 0.647.
The sequence CCTACTGGGCCAAAGGACATTGATTCCAATGCTC registered a PBM binding z-score of 0.475.
With CGAACTAGGTCAAAGGACAGGGAAAGGCGACGTA the figure was 3.14.
